Compound activity from PubChem BioAssay.
This is a sample that favours compounds with a hit; in the whole collection about 10% have one here.
HPGD inh: qHTS Assay for Inhibitors of HPGD (15-Hydroxyprostaglandin Dehydrogenase). 15-hydroxyprostaglandin dehydrogenase [NAD(+)] (Homo sapiens), P15428. Potency, µM, hits mostly inhibitors. AID 894, 2007. 150,000 compounds, 4.3% hits. purified HPGD, NADH fluorescence kinetic, PGE2 substrate; active = well fitted inhibition curve with a large enough effect, not every such curve was filed as active; inconclusive = small, poorly fitted or top-dose-only effect, or another doubt; inactive = no such curve, though single readings can be large or run the other way
Target sequence (P15428 whole entry, looked up): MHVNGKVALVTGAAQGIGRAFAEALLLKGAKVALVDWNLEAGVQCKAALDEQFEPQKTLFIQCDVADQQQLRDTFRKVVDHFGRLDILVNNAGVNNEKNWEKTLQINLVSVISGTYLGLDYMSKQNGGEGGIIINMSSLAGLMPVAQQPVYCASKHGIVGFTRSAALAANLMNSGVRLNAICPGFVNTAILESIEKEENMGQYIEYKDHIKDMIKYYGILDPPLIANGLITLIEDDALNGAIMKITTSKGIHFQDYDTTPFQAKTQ
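NADH formation kinetics: reaction with 30 uM PGE2 and 1 mM NAD+ (final), 20 nM enzyme, Tris-HCl pH 8 with Tween 20, after 15 min compound preincubation at room temperature. Fluorescence change, last versus first of five reads.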
ALOX12 inhib: qHTS Assay for Inhibitors of 12-hLO (12-human lipoxygenase) | Polyunsaturated fatty acid lipoxygenase ALOX12 (Homo sapiens), P18054 | purified 12-hLO, xylenol orange hydroperoxide absorbance | Potency, µM (doses to about 57.1 µM), actives largely listed as inhibitors | 150,000 compounds, 0.12% hits | AID 1452, 2008; note: nearly all actives have a fitted effect of over 55% in size
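Hydroperoxide output read as Fe(III)-xylenol orange absorbance, 573-to-405 nm ratio, after 30 min reaction with 40 uM arachidonic acid. Enzyme: 150 nM purified human 12hLO, 15 min compound preincubation; 25 mM Hepes pH 7.0, room temperature.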
GLA inh pH 4.5: qHTS Assay for Inhibitors of Human alpha-Galactosidase at pH 4.5. activity change, negative = inhibition, % at 105 µM. AID 1467, 2008. 230,000 tested, under 10 active. purified enzyme, 4-MU-alpha-Gal fluorescence, pH 4.5. Alpha-galactosidase A (Homo sapiens), P06280
Target sequence (P06280 whole entry, looked up): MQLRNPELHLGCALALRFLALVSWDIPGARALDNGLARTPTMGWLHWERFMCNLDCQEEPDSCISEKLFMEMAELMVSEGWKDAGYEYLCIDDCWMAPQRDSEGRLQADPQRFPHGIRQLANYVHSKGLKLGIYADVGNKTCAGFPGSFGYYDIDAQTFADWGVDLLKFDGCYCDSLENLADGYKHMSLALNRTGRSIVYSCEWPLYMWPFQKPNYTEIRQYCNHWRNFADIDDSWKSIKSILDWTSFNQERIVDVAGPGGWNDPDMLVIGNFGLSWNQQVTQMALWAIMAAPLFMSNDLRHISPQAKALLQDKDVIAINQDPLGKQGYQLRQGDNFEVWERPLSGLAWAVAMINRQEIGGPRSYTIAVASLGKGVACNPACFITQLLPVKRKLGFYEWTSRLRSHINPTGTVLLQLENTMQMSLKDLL
PNC assembly inh: High Content Assay for Compounds that inhibit the Assembly of the Perinucleolar Compartment; PC3M PTB-GFP, PNC prevalence imaging, 16 h; active compounds read low; activity change (PNC), negative = inhibition, % at 10 µM; 140,000 compounds, 3.1% hits;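 active = readout at or below -70, meaning at least 70% loss of cells showing the perinucleolar compartment, a nuclear body marking cancer cells; inconclusive = readout between -30 and a set limit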
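Compounds are pinned in duplicate onto adhered PC3M cells stably expressing GFP-tagged PTB and incubated 16 h at 37 C. Cells are then fixed, nuclei stained with Hoechst, and PNC-positive cells counted.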
ALDH1A1 inh: qHTS Assay for Inhibitors of Aldehyde Dehydrogenase 1 (ALDH1A1); Purified ALDH1A1, NADH fluorescence, propionaldehyde substrate; Potency, µM (titrated, usually from 75.3 µM), actives largely listed as inhibitors; 220,000 compounds, 7.3% hits; AID 1030, 2008; active = well fitted inhibition curve with a large enough effect, not every such curve was filed as active; inconclusive = small, poorly fitted or top-dose-only effect, or another doubt; inactive = no such curve, though single readings can be large or run the other way
aGal spleen mod: qHTS Assay for Inhibitors and Activators of Human alpha-Galactosidase From Spleen Homogenate | human spleen homogenate, 4MU-alpha-Gal fluorescence, 40 min | Potency, µM (highest dose often 80 µM), actives largely listed as inhibitors | 240,000 compounds, 0.008% hits | AID 2107, 2009
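Inhibition or activation of alpha-galactosidase in human spleen homogenate is scored by 4-MU fluorescence after 40 min at 37C, pH 5.0, with 1 mM substrate. AC50s come from concentration-response fitted to the Hill equation.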
A number is an active result; n = inactive; u = inconclusive; x = no result given; [ ] = dose if it differs, or a comment. Unless noted, calls come from the whole dose curve; as a rule, active = well fitted curve in the direction sought with a large enough effect; inconclusive = small, poorly fitted or top-dose-only effect, or another doubt; inactive = no such curve, though single readings can be large; an effect the other way counts as inactive or inconclusive.

SMILES	HPGD inh	ALOX12 inhib	GLA inh pH 4.5	PNC assembly inh	ALDH1A1 inh	aGal spleen mod
CCCCNC(=O)CNC(=S)N(Cc1ccccc1F)C1CCCCC1	x	x	n	x	22µM	n
CCCCNC(=O)c1sc(=S)n(-c2ccccc2OC)c1N	32µM	n	n	u	8.9µM	n
Clc1ccc(Cn2ncc3c(NCc4ccccc4)ncnc32)c(Cl)c1	20µM	n	n	n	u	n
Cc1ccc(C(=O)OCC(=O)Nc2ccccc2)cc1NC(=O)c1ccco1	n	n	n	n	n	n
C=CCOC(=O)C1=C(C)Nc2nnnn2C1c1cccs1 (stereo not drawn)	n	n	n	u	6.31µM	n
Cc1cnc(CNc2cc(-c3ccc(N(C)C)cc3)ncn2)cn1	x	x	x	x	u	n
Nc1c(C(=O)N2CCCCC2)sc(=S)n1-c1ccccc1	3.2µM	n	n	u	1.4µM	n
CCOc1ccccc1N1CCN(C(=O)c2ccc3[nH]c4c(c3c2)CCCC4)CC1	n	n	n	n	n	n
COc1ccccc1/C=C1\SC(=O)N(CCC(=O)NNC(=O)c2ccccc2Cl)C1=O	n	n	n	-92.6	u	n
COc1ccc2nc(SCC(=O)Nc3ccc4c(c3)CCC4)[nH]c2c1	n	n	n	n	11µM	n
Nc1nc(-c2ccco2)nn1C(=O)c1ccc([N+](=O)[O-])cc1	x	x	n	x	n	n
O=C(c1ccccc1)N1CCN(C(=O)N2CCOCC2)CC1	n	n	n	n	n	n
COc1ccc(OCC(=O)NNC(=O)c2cccnc2)cc1	n	n	n	n	n	n
CCOc1ccc2ncc(C(=O)c3ccc(OC)cc3)c(N3CCN(CC)CC3)c2c1	x	x	n	x	0.71µM	n
O=C(NCC1CCCO1)c1ccc2c(c1)OCO2 (stereo not drawn)	2µM	n	n	n	n	n
CCOC(=O)/C(C#N)=C1/C=Cc2ccccc2N1CC	n	n	n	-99.5	n	n
CC(C)C[C@H](NC(=O)c1ccc(NCc2cnc[nH]2)cc1-c1cccc2ccccc12)C(=O)O	x	x	x	x	x	n
CC(=O)c1cccc(NC(=O)Cc2ccc3c(c2)CCCC3)c1	25µM	n	n	n	13µM	n
CC(=O)OC[C@@H]1O[C@@H](O/N=C2/C[C@@H](O)[C@@H](O)[C@@H]3[C@@H]4C(=O)N(C5CCCCC5)C(=O)[C@H]4CC[C@H]23)[C@H](OC(C)=O)[C@H](OC(C)=O)[C@@H]1OC(C)=O	x	x	x	x	n[13.5 µM]	n[17.5 µM]
Cc1cc(C(=O)Nc2ncn(Cc3ccc(F)cc3)n2)ccc1[N+](=O)[O-]	x	x	n	x	x	n
Cc1cc(C)cc(-n2c(C)cc(C(=S)N3CCOCC3)c2C)c1	3.98µM	n	n	n	n	n
COc1cccc(NC(=O)CCSc2ccc(C)cc2)c1	n	n	n	n	n	n
Nc1c(C(=O)N2CCOCC2)sc(=S)n1-c1ccccc1	11µM	n	n	n	8.9µM	n
O=C(NCC1CCCO1)c1ccc(Cn2c(=S)[nH]c3ccccc3c2=O)cc1 (stereo not drawn)	x	x	n	x	n	n
C/C(=N\NC(=O)C(c1ccccc1)c1ccccc1)c1ccccn1	n	n	n	-80.6	n	n
SMILES	HPGD inh	ALOX12 inhib	GLA inh pH 4.5	PNC assembly inh	ALDH1A1 inh	aGal spleen mod
COc1ccccc1CN1CCCC(C(=O)N2CCCCC2)C1 (stereo not drawn)	x	x	n	x	x	n
O=C(CSC1=NCCN1)c1ccccc1	n	n[11.4 µM]	x	x	n[13.5 µM]	x
CCOC(=O)CSC(=S)NC(=O)c1ccc(OC)cc1	10µM	n	n	n	u	n
Cc1nc(NC(=O)C23CC4CC(CC(C4)C2)C3)sc1Cc1ccc2c(c1)OCO2	x	n	n	u	n	n
CCC1CN2CCC1CC2[C@@H](NC(=S)Nc1cc(C(F)(F)F)cc(C(F)(F)F)c1)c1cccc2ccc(OC)cc12 (stereo partly drawn)	n	x	n	x	n	n
CCN1C(=O)C(CC(=O)Nc2ccc(OC)cc2)N(CCc2ccc(F)cc2)C1=S (stereo not drawn)	x	x	n	x	14.1µM	n
Cc1cc(C(=O)OCC(=O)N2CCOCC2)ccc1[N+](=O)[O-]	x	x	n	x	n	n
COc1ccc(/C=C/C2=C[C@]3(C)C[C@]2(C)[C@H](c2ccc(OC)cc2)CC3=O)cc1	n	n	n	x	n	n
COC(=O)[C@H](COC(C)(C)C)NC(=O)O[C@@H]1C(=O)c2ccc(OC)cc2O[C@H]1c1ccc2c(c1)OCO2	n	x	n	x	n	n
C[C@H]1CS(=O)(=O)CCN1/N=C\c1ccc([N+](=O)[O-])o1	n	n	n	x	u	n
O=C(Cc1cccc2ccccc12)Nc1ccc(-c2cc3ccccc3oc2=O)cc1	u	n	n	-82.9	u	u
O=C(O)[C@@H]1[C@@H]2C[C@@H]3[C@@H](OC(=O)[C@@H]31)[C@H]2Br	n	n[11.4 µM]	x	x	n[13.5 µM]	x
C=CCSc1nnc(-c2ccc(Cl)cc2Cl)o1	11µM	n	n	n	n	n
Cc1nn(Cc2ccccc2Cl)c(C)c1N	n	n	n	n	n	n
O=C(Nc1ccon1)c1ccc(N2CCCCC2)c([N+](=O)[O-])c1	x	x	n	x	13µM	n
CCCc1nc2c(sc3nc4c(cc32)COC(C)(C)C4)c(=O)n1Cc1ccco1	u	n	n	u	0.89µM	n
S=c1[nH]nc(-c2ccc(Cl)cc2)n1-c1ccc2c(c1)OCCO2	14.1µM	n	n	n	u	n
Cc1cc(C)nc(SCc2ccc(C(=O)N/N=C/c3cccnc3)cc2)n1	x	x	n	x	n	n
Cn1c(=O)[nH]c(=O)c2c1nc(NCCCn1ccnc1)n2Cc1ccccc1	n	n	n	-102	n	n
Cc1cc(NC(=O)CCC2CCCC2)no1	n	n	n	u	n	n
CC(O)CNC(=O)c1ccc(-c2nn(C)c(=O)c3ccccc23)cc1 (stereo not drawn)	28.2µM	n	n	n	n	n
COc1cccc(-c2cc(C(=O)Nc3nc4ccccc4s3)c3ccccc3n2)c1	u	u	n	-115	u	n
O=[N+]([O-])c1ccc([C@@H](Nc2ccccc2)c2ccc3cccnc3c2O)cc1	n	n[11.4 µM]	x	x	u	x
